# “And” between values parts separate entries of the source, which are not always exact repeats. Identical values can stand only once. Records with an inconclusive call do not appear. The source made the active and inactive calls. Rule for the calls: active = hit-call score of the fitted dose curve at least 0.9, where 1 is the maximum; inconclusive = response in the unintended direction; inactive = score below 0.9.
# What was measured:
# [1] = ACEA_ER_AUC_viability: ACEA Biosciences xCELLigence Real-Time Cell Analysis on Estrogen Receptor Agonism for Viability (AID 2283782);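 note: continuous compound exposure with impedance area under curve over 80 h; hit means loss of impedance signal meaning reduced cell growth or viability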
# How it was run: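 T-47D human breast cells in phenol red-free RPMI1640 with 10% charcoal-stripped FBS were dosed with an 8-point 1:4 dilution series from 100 uM top final concentration, in duplicate. Impedance-based growth was followed for 80 h; AUC analysed versus DMSO.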
# [2] = tested on: frog Estrogen Receptor (ESR1), gene 398734; assay: ATG_frER1_XSP1: Attagene TRANS-FACTORIAL Multi-Species (XSP1) HepG2 Assay for frog Estrogen Receptor (ESR1) (AID 2283777)
# How it was run: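 Read-out: fluorescent reporter mRNA via RT-PCR, HpaI digestion and capillary electrophoresis, after 24 h chemical exposure of transiently transfected human HepG2 cells expressing exogenous NR-Gal4 chimeras. DMSO served as baseline for positive-direction fitting.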
# [3] = tested on: zebrafish Estrogen Receptor (ESR2A), gene 317734; assay: ATG_zfER2a_XSP1: Attagene TRANS-FACTORIAL Multi-Species (XSP1) HepG2 Assay for zebrafish Estrogen Receptor (ESR2A) (AID 2283778)
# How it was run: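 HepG2 cells transiently transfected with multiplexed GAL4-UAS reporter units and chimeric NR-GAL4 receptors; 24 h compound exposure with 3 nM 6-alpha-fluorotestosterone present. Reporter mRNA quantified by RT-PCR and capillary electrophoresis, gain-of-signal fitted relative to DMSO.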
# [4] = target: chicken Estrogen Receptor (ESR1), ESR1 (gene 396099) (UniProt P06212); assay: ATG_chERa_XSP1: Attagene TRANS-FACTORIAL Multi-Species (XSP1) HepG2 Assay for chicken Estrogen Receptor (ESR1) (AID 2283779)
# Chain of chicken Estrogen Receptor (ESR1), ESR1 (gene 396099) (P06212 whole entry, looked up, the tested form may be a part): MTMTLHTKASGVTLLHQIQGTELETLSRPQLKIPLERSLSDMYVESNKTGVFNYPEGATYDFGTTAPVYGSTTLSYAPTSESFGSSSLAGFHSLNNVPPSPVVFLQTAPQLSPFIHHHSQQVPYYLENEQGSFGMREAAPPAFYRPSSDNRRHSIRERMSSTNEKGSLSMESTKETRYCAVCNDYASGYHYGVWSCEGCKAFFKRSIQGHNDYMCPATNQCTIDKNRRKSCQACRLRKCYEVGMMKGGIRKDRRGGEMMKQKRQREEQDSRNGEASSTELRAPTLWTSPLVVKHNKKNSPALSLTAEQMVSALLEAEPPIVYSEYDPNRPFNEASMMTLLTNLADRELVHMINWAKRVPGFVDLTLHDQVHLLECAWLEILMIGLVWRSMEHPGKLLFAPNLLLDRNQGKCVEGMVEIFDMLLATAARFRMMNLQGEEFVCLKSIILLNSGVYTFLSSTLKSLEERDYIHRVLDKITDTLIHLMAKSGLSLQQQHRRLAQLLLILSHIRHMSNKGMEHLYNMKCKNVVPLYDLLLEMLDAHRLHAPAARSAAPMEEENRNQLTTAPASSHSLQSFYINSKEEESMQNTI
# How it was run: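 HepG2 cells transiently transfected with multiplexed GAL4-UAS reporter units expressing chimeric NR-Gal4 proteins; 3 nM 6-alpha-fluorotestosterone present. Reporter mRNA measured 24 h after dosing by RT-PCR, FAM labelling, HpaI digest and capillary electrophoresis; gain of signal versus DMSO.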
# [5] = tested on: turtle Estrogen Receptor (ESR1), gene 101933533; assay: ATG_trERa_XSP1: Attagene TRANS-FACTORIAL Multi-Species (XSP1) HepG2 Assay for turtle Estrogen Receptor (ESR1) (AID 2283781)
# How it was run: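 HepG2 cells transiently transfected with GAL4-UAS reporter units and chimeric NR-Gal4 constructs, dosed for 24 h with 3 nM 6-alpha-fluorotestosterone present. Reporter mRNA was quantified by RT-PCR, fluorescent labelling and capillary electrophoresis, with gain of signal fitted relative to DMSO.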
# [6] = target: Estrogen receptor beta (Homo sapiens) (UniProt Q92731); assay: ATG_hERb_XSP1: Attagene TRANS-FACTORIAL Multi-Species (XSP1) HepG2 Assay for human Estrogen Receptor (ESR2) (AID 2283788)
# Chain of Estrogen receptor beta (Homo sapiens) (Q92731 whole entry, looked up, the tested form may be a part): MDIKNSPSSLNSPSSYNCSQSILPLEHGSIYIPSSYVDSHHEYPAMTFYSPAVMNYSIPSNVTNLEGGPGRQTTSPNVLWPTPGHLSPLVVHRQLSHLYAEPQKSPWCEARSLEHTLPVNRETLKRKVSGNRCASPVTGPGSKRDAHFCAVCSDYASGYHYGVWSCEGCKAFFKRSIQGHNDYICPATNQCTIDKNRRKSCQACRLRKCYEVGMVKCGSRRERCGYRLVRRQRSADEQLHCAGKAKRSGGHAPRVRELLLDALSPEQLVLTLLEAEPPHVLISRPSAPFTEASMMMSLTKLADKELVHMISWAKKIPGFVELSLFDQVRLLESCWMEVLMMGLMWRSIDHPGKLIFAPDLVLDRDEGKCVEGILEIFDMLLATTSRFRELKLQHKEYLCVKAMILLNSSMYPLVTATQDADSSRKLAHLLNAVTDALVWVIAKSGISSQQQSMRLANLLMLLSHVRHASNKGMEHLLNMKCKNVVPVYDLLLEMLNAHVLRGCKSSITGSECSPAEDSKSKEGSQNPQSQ
# How it was run: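 Read-out: reporter mRNA induction by RT-PCR, HpaI digestion and capillary electrophoresis fluorescence, fitted in positive direction relative to DMSO baseline. Human liver HepG2 cells expressing ERβ-Gal4 fusion, dosed 24 h, medium containing 3 nM 6-alpha-fluorotestosterone.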
# [7] = target: GAL4 Transcription Factor (Internal Marker), GAL4 (gene 855828) (UniProt P04386); assay: ATG_GAL4_XSP1: Attagene TRANS-FACTORIAL Multi-Species (XSP1) HepG2 Assay for GAL4 Transcription Factor (Internal Marker) (AID 2283789)
# Chain of GAL4 Transcription Factor (Internal Marker), GAL4 (gene 855828) (P04386 whole entry, looked up, the tested form may be a part): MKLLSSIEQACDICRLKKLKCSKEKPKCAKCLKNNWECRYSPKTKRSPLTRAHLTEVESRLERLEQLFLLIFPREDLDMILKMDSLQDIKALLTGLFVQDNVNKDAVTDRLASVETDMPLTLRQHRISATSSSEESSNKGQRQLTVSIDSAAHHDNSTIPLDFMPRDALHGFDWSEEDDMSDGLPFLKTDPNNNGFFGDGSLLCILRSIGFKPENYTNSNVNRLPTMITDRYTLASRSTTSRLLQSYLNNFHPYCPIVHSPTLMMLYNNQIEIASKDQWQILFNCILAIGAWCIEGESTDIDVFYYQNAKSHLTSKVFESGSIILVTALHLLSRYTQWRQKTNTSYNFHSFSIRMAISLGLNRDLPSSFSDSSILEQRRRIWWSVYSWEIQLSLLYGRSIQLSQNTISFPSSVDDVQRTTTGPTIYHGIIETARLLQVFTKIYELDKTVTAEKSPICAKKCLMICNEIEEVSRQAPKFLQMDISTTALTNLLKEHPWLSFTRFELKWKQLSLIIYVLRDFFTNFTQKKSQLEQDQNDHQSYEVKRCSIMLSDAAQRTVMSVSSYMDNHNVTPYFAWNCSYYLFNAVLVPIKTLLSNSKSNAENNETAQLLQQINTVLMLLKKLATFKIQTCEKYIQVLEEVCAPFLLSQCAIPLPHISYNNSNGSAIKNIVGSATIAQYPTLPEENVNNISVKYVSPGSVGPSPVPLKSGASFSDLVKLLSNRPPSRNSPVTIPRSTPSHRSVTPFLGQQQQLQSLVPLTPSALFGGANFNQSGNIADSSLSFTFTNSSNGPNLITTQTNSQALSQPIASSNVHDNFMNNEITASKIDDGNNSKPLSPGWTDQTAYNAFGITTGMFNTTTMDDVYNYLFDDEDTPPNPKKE
# How it was run: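 HepG2 cells transiently transfected with multiplexed GAL4-UAS reporter units were exposed for 24 h with 3 nM 6-alpha-fluorotestosterone present. Reporter mRNA was quantified by RT-PCR, FAM labelling, HpaI digestion and capillary electrophoresis; background-control readout, gain-of-signal versus DMSO.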
# [8] = ATG_M_06_XSP1: Attagene TRANS-FACTORIAL Multi-Species (XSP1) HepG2 Assay for M06 Transcription Factor (Internal Marker) (AID 2283790)
# How it was run: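 Transfected HepG2 multi-reporter system treated 24 h in the presence of 3 nM 6-alpha-fluorotestosterone. The M06 internal marker transcript was quantified by RT-PCR with capillary electrophoresis as a background control, and gain of signal was scored versus DMSO.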
# [9] = ATG_M_61_XSP1: Attagene TRANS-FACTORIAL Multi-Species (XSP1) HepG2 Assay for M61 Transcription Factor (Internal Marker) (AID 2283797)
# How it was run: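 HepG2 cells transiently transfected with multiplexed GAL4-driven reporter units, dosed 24 h with 3 nM 6-alpha-fluorotestosterone present. Reporter mRNA quantified by RT-PCR, 6-FAM labelling, HpaI digestion and capillary electrophoresis; internal-marker background control, gain of signal versus DMSO.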
# [10] = target: Peroxisome proliferator-activated receptor gamma (Homo sapiens) (UniProt P37231); assay: ATG_hPPARg_XSP1: Attagene TRANS-FACTORIAL Multi-Species (XSP1) HepG2 Assay for human Peroxisome Proliferator-activated Receptor gamma (PPARg) (AID 2283800)
# Chain of Peroxisome proliferator-activated receptor gamma (Homo sapiens) (P37231 whole entry, looked up, the tested form may be a part): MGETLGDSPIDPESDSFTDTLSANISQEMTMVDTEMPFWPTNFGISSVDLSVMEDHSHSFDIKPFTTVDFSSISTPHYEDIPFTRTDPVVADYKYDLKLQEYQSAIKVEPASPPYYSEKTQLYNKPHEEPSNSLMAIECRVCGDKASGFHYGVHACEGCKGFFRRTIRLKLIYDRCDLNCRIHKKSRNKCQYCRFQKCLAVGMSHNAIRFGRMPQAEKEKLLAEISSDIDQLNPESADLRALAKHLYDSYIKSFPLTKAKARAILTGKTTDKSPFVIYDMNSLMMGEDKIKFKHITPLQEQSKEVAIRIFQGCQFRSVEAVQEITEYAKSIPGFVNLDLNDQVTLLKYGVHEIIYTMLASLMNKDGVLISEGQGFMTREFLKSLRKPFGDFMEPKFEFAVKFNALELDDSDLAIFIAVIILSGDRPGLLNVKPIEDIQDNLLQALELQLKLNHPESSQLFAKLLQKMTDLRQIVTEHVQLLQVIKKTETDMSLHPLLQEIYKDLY
# How it was run: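 HepG2 cells transiently transfected with GAL4-UAS reporter units carrying chimeric NR-Gal4 proteins; 3 nM 6-alpha-fluorotestosterone present. After 24 h dosing, reporter mRNA quantified by RT-PCR and capillary electrophoresis; gain of signal relative to DMSO.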
# [11] = target: Nuclear receptor subfamily 1 group I member 2 (Mus musculus) (UniProt O54915); assay: ATG_mPXR_XSP1: Attagene TRANS-FACTORIAL Multi-Species (XSP1) HepG2 Assay for mouse Pregnane X Receptor (PXR) (AID 2283803)
# Chain of Nuclear receptor subfamily 1 group I member 2 (Mus musculus) (O54915 whole entry, looked up, the tested form may be a part): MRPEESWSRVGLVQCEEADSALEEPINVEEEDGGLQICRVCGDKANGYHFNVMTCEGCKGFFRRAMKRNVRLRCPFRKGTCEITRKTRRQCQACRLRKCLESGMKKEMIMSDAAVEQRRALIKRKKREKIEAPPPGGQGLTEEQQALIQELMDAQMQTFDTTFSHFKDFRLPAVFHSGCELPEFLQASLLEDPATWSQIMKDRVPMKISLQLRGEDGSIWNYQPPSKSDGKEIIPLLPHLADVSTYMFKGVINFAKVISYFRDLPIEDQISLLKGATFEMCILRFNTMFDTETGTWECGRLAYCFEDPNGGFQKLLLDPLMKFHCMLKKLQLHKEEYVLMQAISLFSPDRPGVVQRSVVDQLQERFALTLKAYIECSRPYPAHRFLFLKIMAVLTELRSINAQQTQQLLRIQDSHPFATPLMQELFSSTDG
# How it was run: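 Transiently transfected HepG2 cells expressing a receptor-Gal4 chimera drive a GAL4-UAS reporter; 3 nM 6-alpha-fluorotestosterone included. Reporter mRNA read 24 h post-dose by RT-PCR and capillary electrophoresis; gain of signal relative to DMSO.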
# [12] = target: human Thyroid hormone Receptor alpha (TRa), THRA (gene 7067) (UniProt P10827); assay: ATG_hTRa_XSP1: Attagene TRANS-FACTORIAL Multi-Species (XSP1) HepG2 Assay for human Thyroid hormone Receptor alpha (TRa) (AID 2283805)
# Chain of human Thyroid hormone Receptor alpha (TRa), THRA (gene 7067) (P10827 whole entry, looked up, the tested form may be a part): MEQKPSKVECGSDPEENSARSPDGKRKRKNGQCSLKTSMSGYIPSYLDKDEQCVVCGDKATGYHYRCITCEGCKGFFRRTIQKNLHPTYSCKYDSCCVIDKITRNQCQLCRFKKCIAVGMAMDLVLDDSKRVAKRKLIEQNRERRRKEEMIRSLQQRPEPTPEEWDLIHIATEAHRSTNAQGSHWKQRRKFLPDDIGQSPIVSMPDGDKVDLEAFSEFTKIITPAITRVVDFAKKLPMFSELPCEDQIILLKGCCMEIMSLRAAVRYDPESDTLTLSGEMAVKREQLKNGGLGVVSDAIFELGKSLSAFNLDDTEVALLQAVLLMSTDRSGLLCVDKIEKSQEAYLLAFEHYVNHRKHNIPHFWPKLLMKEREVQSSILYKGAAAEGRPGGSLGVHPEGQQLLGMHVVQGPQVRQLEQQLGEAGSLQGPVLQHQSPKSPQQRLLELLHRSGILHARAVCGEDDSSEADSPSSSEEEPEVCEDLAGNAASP
# How it was run: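 HepG2 cells transiently transfected with GAL4-UAS reporter units expressing chimeric NR-Gal4 proteins, dosed 24 hours with 3 nM 6-alpha-fluorotestosterone present. Reporter mRNA measured by RT-PCR and capillary electrophoresis; gain of signal fitted versus DMSO.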
# [13] = tested on: turtle Thyroid Hormone Receptor, alpha (TRa), gene 101949057; assay: ATG_trTRa_XSP1: Attagene TRANS-FACTORIAL Multi-Species (XSP1) HepG2 Assay for turtle Thyroid Hormone Receptor, alpha (TRa) (AID 2283806)
# How it was run: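 HepG2 cells transiently transfected with GAL4-UAS reporter units and chimeric receptor-Gal4 constructs, with 3 nM 6-alpha-fluorotestosterone present. Reporter mRNA was quantified 24 h after dosing by RT-PCR, 6-FAM labelling and capillary electrophoresis; gain of signal versus DMSO.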
# [14] = target: zebrafish Thyroid Hormone Receptor alpha (TRa), thraa (gene 30670) (UniProt Q98867); assay: ATG_zfTRa_XSP1: Attagene TRANS-FACTORIAL Multi-Species (XSP1) HepG2 Assay for zebrafish Thyroid Hormone Receptor alpha (TRa) (AID 2283807)
# Chain of zebrafish Thyroid Hormone Receptor alpha (TRa), thraa (gene 30670) (Q98867 whole entry, looked up, the tested form may be a part): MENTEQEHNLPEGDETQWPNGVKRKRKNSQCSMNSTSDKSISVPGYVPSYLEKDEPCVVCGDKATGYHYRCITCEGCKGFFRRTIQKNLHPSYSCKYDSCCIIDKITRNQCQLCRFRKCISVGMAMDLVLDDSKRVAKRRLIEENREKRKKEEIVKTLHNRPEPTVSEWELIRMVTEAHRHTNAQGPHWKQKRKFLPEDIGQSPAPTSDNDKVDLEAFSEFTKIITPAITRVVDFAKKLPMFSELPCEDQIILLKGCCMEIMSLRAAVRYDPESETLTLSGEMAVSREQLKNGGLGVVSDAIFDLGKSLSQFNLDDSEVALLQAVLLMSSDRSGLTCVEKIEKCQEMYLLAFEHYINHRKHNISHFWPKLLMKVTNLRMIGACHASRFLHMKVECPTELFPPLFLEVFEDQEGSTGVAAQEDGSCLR
# How it was run: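 HepG2 cells transiently transfected with GAL4-UAS reporter units including a zebrafish TRa–Gal4 chimera, dosed 24 h with 3 nM 6-alpha-fluorotestosterone present. Reporter mRNA quantified by RT-PCR and capillary electrophoresis; gain versus DMSO.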
# [15] = target: human Thyroid hormone Receptor beta (TRb), THRB (gene 7068) (UniProt P10828); assay: ATG_hTRb_XSP1: Attagene TRANS-FACTORIAL Multi-Species (XSP1) HepG2 Assay for human Thyroid hormone Receptor beta (TRb) (AID 2283808)
# Chain of human Thyroid hormone Receptor beta (TRb), THRB (gene 7068) (P10828 whole entry, looked up, the tested form may be a part): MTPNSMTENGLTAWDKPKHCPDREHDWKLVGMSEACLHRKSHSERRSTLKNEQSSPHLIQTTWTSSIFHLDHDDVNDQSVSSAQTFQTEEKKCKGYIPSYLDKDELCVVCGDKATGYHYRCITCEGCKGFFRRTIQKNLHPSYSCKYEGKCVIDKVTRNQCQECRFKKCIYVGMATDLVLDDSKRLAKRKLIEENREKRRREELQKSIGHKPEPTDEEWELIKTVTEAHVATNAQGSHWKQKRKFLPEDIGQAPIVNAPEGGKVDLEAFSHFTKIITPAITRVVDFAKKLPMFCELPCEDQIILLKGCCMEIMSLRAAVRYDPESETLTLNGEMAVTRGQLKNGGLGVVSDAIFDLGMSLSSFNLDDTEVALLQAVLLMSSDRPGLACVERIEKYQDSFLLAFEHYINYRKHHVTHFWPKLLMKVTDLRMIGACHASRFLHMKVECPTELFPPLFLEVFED
# How it was run: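 HepG2 cells transiently transfected with reporter units driving GAL4-UAS reporters for chimeric NR-Gal4 proteins; 24 h chemical exposure with 3 nM 6-alpha-fluorotestosterone present. Reporter mRNA quantified by RT-PCR and capillary electrophoresis, gain of signal versus DMSO.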
# [16] = target: zebrafish Thyroid Hormone Receptor beta (TRb), thrb (gene 30607) (UniProt Q9PVE4); assay: ATG_zfTRb_XSP1: Attagene TRANS-FACTORIAL Multi-Species (XSP1) HepG2 Assay for zebrafish Thyroid Hormone Receptor beta (TRb) (AID 2283809)
# Chain of zebrafish Thyroid Hormone Receptor beta (TRb), thrb (gene 30607) (Q9PVE4 whole entry, looked up, the tested form may be a part): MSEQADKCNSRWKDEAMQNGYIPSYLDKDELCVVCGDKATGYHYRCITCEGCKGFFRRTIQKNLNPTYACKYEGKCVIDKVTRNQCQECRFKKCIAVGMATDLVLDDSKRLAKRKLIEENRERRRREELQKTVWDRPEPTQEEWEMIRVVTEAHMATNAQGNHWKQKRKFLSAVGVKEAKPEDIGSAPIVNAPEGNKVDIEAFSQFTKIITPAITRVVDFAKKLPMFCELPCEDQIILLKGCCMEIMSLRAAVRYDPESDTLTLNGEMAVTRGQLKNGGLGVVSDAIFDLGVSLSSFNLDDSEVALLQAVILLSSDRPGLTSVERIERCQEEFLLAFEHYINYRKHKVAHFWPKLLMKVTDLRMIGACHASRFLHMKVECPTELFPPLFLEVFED
# How it was run: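 HepG2 cells transiently transfected with multiplexed GAL4-UAS reporter units expressing chimeric zebrafish TRb–Gal4. Dosed 24 h with 3 nM 6-alpha-fluorotestosterone present; reporter mRNA measured by RT-PCR, HpaI digestion and capillary electrophoresis; gain of signal versus DMSO.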
# [17] = ATG_XTT_Cytotoxicity_XSP1: Cytotoxicity Assessment in the Attagene TRANS-FACTORIAL Multi-Species (XSP1) HepG2 Assay (AID 2283810)
# How it was run: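 XTT viability readout taken at 24 hours post-dosing in HepG2 liver cells co-treated with 3 nM 6-alpha-fluorotestosterone. Signal loss relative to DMSO controls reflects cytotoxicity.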
smiles,measurement,setting,value
NCc1cccc(CN)c1,outcome,[1],inactive
CC1=NN(c2ccccc2)C(=O)C1,outcome,[1],inactive
Cc1cncc(C)c1,AC50,[1],12.1 µM (active)
O=C(O)c1cccc(C(=O)O)n1,outcome,[1],inactive
Cc1ccc(C)c(S(=O)(=O)O)c1,outcome,[1],inactive
C=COC(=O)C(C)(C)CCCCCC,AC50,[1],19.6 µM (active)
C/C=C/C(=O)C1=C(C)CCCC1(C)C,outcome,[1],inactive
NCCN,outcome,[1],inactive
Oc1cccc2c(O)cccc12,AC50,[1],20.2 µM (active)
CCC(=O)O,outcome,[1],inactive
CN(CCO)S(=O)(=O)C(F)(F)C(F)(F)C(F)(F)C(F)(F)C(F)(F)C(F)(F)C(F)(F)C(F)(F)F,outcome,[1],inactive
COc1cccc(O)c1,outcome,[1],inactive
O=C(O)CCC(F)(F)C(F)(F)C(F)(F)C(F)(F)C(F)(F)C(F)(F)F,outcome,[1],inactive
O=C1NS(=O)(=O)c2ccccc21,outcome,[1],inactive
CCOC=C(C(=O)OCC)C(=O)OCC,outcome,[1],inactive
C=CC(=O)OCCN(CC)CC,outcome,[1],inactive
CCCCCCCCC(C)=O,AC50,[1],9.92 µM (active)
CNNCc1ccc(C(=O)NC(C)C)cc1,outcome,[1],inactive
C=CC(C)(CCC=C(C)C)OC(C)=O (stereo not given),outcome,[1],inactive
CCC(C)c1ccccc1O (stereo not given),AC50,[1],79.7 µM (active)
COC(O)c1ccccc1 (stereo not given),outcome,[1],inactive
CC(C)CCOCCC(C)C,AC50,[1],37.5 µM (active)
CCCCCCCCCCCC,AC50,[1],50 µM (active) and 40.4 µM (active)
O=C(O)CCC(F)(F)C(F)(F)C(F)(F)C(F)(F)C(F)(F)F,outcome,[1],inactive
Nc1ccn([C@@H]2O[C@H](CO)[C@@H](O)C2O)c(=O)n1 (stereo not given in full),AC50,[1],9.92 µM (active)
COc1ccc(C#N)cc1,AC50,[1],50 µM (active)
Clc1ccc2c(Cl)ccnc2c1,outcome,[1],inactive
CC1CNCC(C)O1 (stereo not given),outcome,[1],inactive
C[C@]12CC[C@@H]3c4ccc(O)cc4CC[C@H]3[C@@H]1C[C@@H](O)[C@@H]2O,AC50,[2],0.0279 µM (active)
same,AC50,[3],0.0157 µM (active)
same,AC50,[4],0.0227 µM (active)
same,AC50,[5],0.0172 µM (active)
same,AC50,[6],0.0105 µM (active)
same,outcome,[7],inactive
same,outcome,[8],inactive
same,outcome,[9],inactive
same,outcome,[10],inactive
same,outcome,[11],inactive
same,outcome,[12],inactive
same,outcome,[13],inactive
same,outcome,[14],inactive
same,outcome,[15],inactive
same,outcome,[16],inactive
same,outcome,[17],inactive
Oc1cc2ccccc2cc1O,AC50,[1],40.8 µM (active)

# From PubChem BioAssay (EPA / NIEHS)
